About 83,000 compounds went through this panel and 20% of them were active in at least one assay; those are over-represented in the sample as a whole.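 Activity criterion: percent growth below 10, measured after cells in 96-well plates were exposed to a single compound concentration for 48 hours.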 A number with no mark means an inactive call. The source made the active and inactive calls.
How the values were obtained:
Experiment in all cases: NCI-60 one-dose screen, 48 h (100 = growth as untreated, 0 = no growth, -100 = all killed)
Settings in all cases: 10 µM unless noted
NCI-H23 lung = system: NCI-H23 lung
NCI-H226 lung = system: NCI-H226 lung
NCI-H322M lung = system: NCI-H322M lung
HOP-62 NSCLC = system: HOP-62 NSCLC
NCI-H460 lung = system: NCI-H460 lung
HOP-92 NSCLC = system: HOP-92 NSCLC
NCI-H522 lung = system: NCI-H522 lung
A549/ATCC NSCLC = system: A549/ATCC NSCLC
786-0 renal = system: 786-0 renal
COLO 205 colon = system: COLO 205 colon
DU-145 prostate = system: DU-145 prostate
MALME-3M melanoma = system: MALME-3M melanoma
MDA-MB-231 breast = system: MDA-MB-231 breast
RXF 393 renal = system: RXF 393 renal
SF-268 CNS = system: SF-268 CNS
SF-295 CNS = system: SF-295 CNS
SF-539 CNS = system: SF-539 CNS
UACC-257 melanoma = system: UACC-257 melanoma
M14 melanoma = system: M14 melanoma
K-562 leukemia = system: K-562 leukemia

Row | Structure (SMILES) | growth (NCI-H23 lung) | growth (NCI-H226 lung) | growth (NCI-H322M lung) | growth (HOP-62 NSCLC) | growth (NCI-H460 lung) | growth (HOP-92 NSCLC) | growth (NCI-H522 lung) | growth (A549/ATCC NSCLC) | growth (786-0 renal) | growth (COLO 205 colon) | growth (DU-145 prostate) | growth (MALME-3M melanoma) | growth (MDA-MB-231 breast) | growth (RXF 393 renal) | growth (SF-268 CNS) | growth (SF-295 CNS) | growth (SF-539 CNS) | growth (UACC-257 melanoma) | growth (M14 melanoma) | growth (K-562 leukemia)
1 | CN(C)c1ccc2cc(-c3nc4ccccc4s3)c(N)nc2c1 | 50.8% | 119% | 49.8% | 40.3% | 19.6% | 85.1% | 17% | 28.3% | 35.3% | 84.1% | 40.8% | 83.4% | 70.7% | 83.5% | 58.7% | 22.3% | 34% | 93.9% | 50.9% | 
2 | CC(=O)N1N=C(CCC(=O)c2nc3ccc([N+](=O)[O-])cc3[nH]2)OC1c1ccc(O)cc1 (stereo not drawn) | 93.2% | 101% | 99% | 91.2% | 103% | 118% | 51.3% | 106% | 106% | 92.3% | 108% | 94.4% | 102% | 111% | 97.7% | 96.4% | 100% | 103% | 103% | 
3 | OCc1cnccc1NC12CC3CC(CC(C3)C1)C2 | 102% | 95.4% | 103% | 101% | 100% | 86.2% | 86.1% | 96% | 101% | 91.1% | 104% | 99.4% | 97.6% | 99.9% | 98.3% | 102% | 108% | 90% | 100% | 
4 | O=C(NC(=S)Nc1ccc(Cl)cc1)c1ccccc1 | 98.4% | 108% | 107% | 96.6% | 105% | 85.8% | 53% | 85.1% | 90.9% | 132% | 103% | 112% | 96.3% |  | 114% | 85.5% | 103% | 97% | 100% | 73.2%
5 | CCNC(=O)Oc1ccc(/C(=C(/CC)Cc2ccccc2)c2ccc(OCCN3CCOCC3)cc2)cc1 | 66.8% | 59.4% | 72.8% | 84% | 44.7% | 38.6% | 56.4% | 36.7% | 55.7% | 50.9% | 73.9% | 81.1% | 71.4% | 42.7% | 43.7% | 68.7% | 77.2% | 79.4% | 41.6% | 
6 | CC(=O)O[C@@H]1[C@@H](OC(C)=O)[C@H](OC(C)=O)CO[C@H]1Nc1cccc2ccccc12 | 94.8% | 97.2% | 94.4% | 94.1% | 98% | 104% | 68.3% | 102% | 107% | 99.7% | 100% | 86.9% | 89% | 105% | 83.1% | 94.5% | 90.2% | 103% | 99.6% | 
7 | COc1ccc(-c2cc3ccc(N(C)C)cc3nc2N)c(F)c1 | 19% | 48.2% | 66.9% | 40.3% | 31.9% | 19% | 31% | 40.8% | 48.3% | 12.2% | 56.1% | 25.3% | 48.5% | 32.4% | 56.5% | 25.4% | 49.1% | 23.3% | -60.5% (active) | 
8 | COc1cc(/C=C/C(=O)N2CCC=CC2=O)cc(OC)c1OC | 62.3% | 109% | 84.3% | 82.8% | 76% | 28.9% | -68.2% (active) | 72.3% | 29.5% | 5.08% (active) | 43.5% | 10.5% | 45.9% | 9.03% (active) | 85.1% | 94.1% | 29.6% | 66.4% | 55.7% | 
9 | Fc1cccc(F)c1C#Cc1ccc2cccnc2c1 | 79.5% | 101% | 89.8% | 89.5% | 86% | 82.4% | 75.8% | 82.6% | 113% | 96.4% | 96.5% | 90.3% | 78% | 101% | 88.6% | 101% | 102% | 88.2% | 95.7% | 
10 | NC(CSC(c1ccccc1)(c1ccccc1)c1ccc(F)cc1)C(=O)O (stereo not drawn) | 14.4% | 61.8% | 28.7% | -28.7% (active) | 2.02% (active) | -24.3% (active) | -59.1% (active) | 11.7% | -50.8% (active) | 5.57% (active) | -40.3% (active) | 30.6% | -18.6% (active) |  | 24.4% | 0.119% (active) | -7.79% (active) | -15.2% (active) | -55.4% (active) | -4.92% (active)
11 | CC(=O)c1cc2c(c(O)c1C)C(=O)C(=O)c1c(O)cccc1-2 | -15.3% (active) | -69.7% (active) | -83.6% (active) | -78.5% (active) | -57.6% (active) | -43.9% (active) | -62.4% (active) | -66.8% (active) | -78.6% (active) | -75.4% (active) | -94.8% (active) | -83.1% (active) | -79.3% (active) | -90.2% (active) | -45.8% (active) | -82.5% (active) | -98.3% (active) | -95.7% (active) | -87.7% (active) | 
12 | CCn1c(SCC(=O)c2ccc(Br)cc2)nnc1-c1cc2c([nH]c3ccccc32)c(-c2cccc(O)c2)n1 | 85.2% | 94.4% | 79.2% | 67.6% | 68.1% | 95.2% | 49.2% | 41% | 32.9% | 108% | 85.3% | 64.6% | 75.4% | 1.81% (active) | 72.5% | 41.1% | 60.9% | 83.8% | 72.2% | 

Reference: PubChem BioAssay (NCI)
